Assay outcomes from PubChem BioAssay.
PI5P4K alpha inh – qHTS for Inhibitors of phosphatidylinositol 5-phosphate 4-kinase (PI5P4K); Phosphatidylinositol 5-phosphate 4-kinase type-2 alpha (Homo sapiens), P48426; PI5P4Kalpha enzyme, ADP-Glo luminescence, 60 min; stronger effect = lower value; max response, %; actives 1.2% (n = 330,000); AID 652105, 2013; active = max response of -50% or lower; inconclusive = between -30% and -50%; inactive = -30% or higher; note: value at the top dose of about 77 µM
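Single end-point luminescence (ADP-Glo) quantified ADP from PI5P4Kalpha turnover; ATP 5 microM final, 1 h at RT, 0.1% CHAPS and 0.28 mM EGTA in HEPES pH 7.4.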
VDR inh – Inhibitors of the vitamin D receptor (VDR): qHTS. AID 504847, 2011. Potency, µM, hits mostly inhibitors. VDR-SRC2-3 peptide fluorescence polarization, 2 h. Vitamin D3 receptor (Homo sapiens), P11473. actives 0.93% (n = 400,000)
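The screen uses fluorescence polarization to detect compounds that interfere with recruitment of the SRC2-3 coactivator peptide to VDR; plates are read after 2 h at room temperature.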
GCN5L2 inh – qHTS Assay for Inhibitors of GCN5L2; Histone acetyltransferase KAT2A (Homo sapiens), Q92830; GCN5L2 HAT assay, ThioGlo1 CoA-SH fluorescence; Potency, µM (doses to about 58.9 µM), hits mostly inhibitors; actives 0.21% (n = 390,000); AID 504327, 2011
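GCN5L2 (20 nM) in 50mM HEPES pH 7.5, 0.1mM EDTA, 0.01% Tween-20 preincubated 15 min with compounds at room temperature. Reaction started with H3(1-25) 75uM, acetyl-CoA 70uM, ThioGlo1 50uM; CoA-thiol fluorescence (Ex340/Em540) read at 0 and 20 min.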
Rango complex inh – qHTS Assay for Inhibitors of Rango (Ran-regulated importin-beta cargo) - Importin beta complex formation. Importin subunit beta-1 (Homo sapiens), Q14974. Rango CFP/YFP FRET sensor + importin beta, 45 min. Potency, µM (top dose mostly 92.2 µM). actives 0.031% (n = 340,000); calls by dose curve; note: nearly all actives have a fitted effect of over 15% in size
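FRET biosensor Rango (snurportin 1 IBB between N-terminal EYFP and C-terminal Cerulean), 50 nM in PBS/1 mM DTT/0.02% Tween-20/0.1% BSA, preincubated 5 min RT with compound; 0.125 microM importin beta added, 45 min RT, CFP/YFP FRET ratio read.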
Rango dissoc inh – qHTS Assay for Inhibitors of RanGTP induced Rango (Ran-regulated importin-beta cargo) - Importin beta complex dissociation; actives 0.071% (n = 340,000); Snurportin-1 (Homo sapiens) + GTP-binding nuclear protein Ran (Homo sapiens) + Importin …; Biochemical FRET Rango-importin beta, RanGTP-induced dissociation; Potency, µM (top dose mostly 46.1 µM); calls by dose curve; note: nearly all actives have a fitted effect of over 45% in size
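Rango FRET biosensor (snurportin-1 IBB flanked by N-terminal EYFP and C-terminal CFP10) at 0.1 uM, with 0.25 uM importin beta in PBS, 1mM DTT, 0.02% Tween-20, 0.1% BSA. 0.6 uM Ran, 2mM GTP and 0.2 uM RCC1 were then added for 45 min at room temperature. Inhibition read as loss of FRET rise.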
PLK1 PBD inh – qHTS for Inhibitors of PLK1-PDB (polo-like kinase 1 - polo-box domain): Primary Screen. Potency, µM, most hits filed as inhibitors. Serine/threonine-protein kinase PLK1 (Homo sapiens), P53350. Plk1 PBD binding of FITC phosphopeptide, fluorescence polarization. actives 2.8% (n = 360,000). AID 720504, 2013; note: series mostly up to about 57 µM; nearly all actives have a fitted effect of over 65% in size
Target sequence (P53350 whole entry, looked up, the tested form may be a part): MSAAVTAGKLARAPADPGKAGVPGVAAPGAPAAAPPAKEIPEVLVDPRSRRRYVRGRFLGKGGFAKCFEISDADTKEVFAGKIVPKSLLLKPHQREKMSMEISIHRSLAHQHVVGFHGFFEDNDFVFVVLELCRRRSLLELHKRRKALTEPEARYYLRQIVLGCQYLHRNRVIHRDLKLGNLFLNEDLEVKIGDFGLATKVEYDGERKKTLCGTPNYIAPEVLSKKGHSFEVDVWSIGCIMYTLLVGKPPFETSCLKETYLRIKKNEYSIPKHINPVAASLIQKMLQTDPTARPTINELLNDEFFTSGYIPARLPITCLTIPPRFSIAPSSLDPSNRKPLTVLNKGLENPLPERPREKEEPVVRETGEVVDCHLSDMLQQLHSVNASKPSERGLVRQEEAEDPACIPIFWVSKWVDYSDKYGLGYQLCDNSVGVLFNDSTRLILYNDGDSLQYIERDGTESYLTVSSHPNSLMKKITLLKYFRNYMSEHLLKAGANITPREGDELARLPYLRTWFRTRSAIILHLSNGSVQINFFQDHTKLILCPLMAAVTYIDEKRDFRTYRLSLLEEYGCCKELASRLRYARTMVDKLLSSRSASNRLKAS
Hits are given with their value; - = inactive; ? = inconclusive; . = no result given; ! = not active in a repeat. This is a sample that favours compounds with a hit; in the whole collection about 3.6% have one here. Unless noted, calls come from the whole dose curve; as a rule, active = well fitted curve in the direction sought with a large enough effect; inconclusive = small, poorly fitted or top-dose-only effect, or another doubt; inactive = no such curve, though single readings can be large; an effect the other way counts as inactive or inconclusive.

SMILES | PI5P4K alpha inh | VDR inh | GCN5L2 inh | Rango complex inh | Rango dissoc inh | PLK1 PBD inh
O=C(/C=C/c1ccc(NC(=O)c2ccccc2-c2ccccc2C(=O)O)cc1)c1ccccc1 | - | 20µM | ? | ? | ? | -
CCOc1ccc(NC(=S)NCC(c2cccnc2)N2CCOCC2)cc1 (stereo not drawn) | - | - | - | - | - | 27µM
CC(C)C(C(=O)O)N1C(=O)/C(=C/C=C/c2ccco2)SC1=S (stereo not drawn) | -94 | - | ? | ? | 0.0052µM | 3µM
O=C(/C=C/c1ccco1)Nc1cccc(C(=O)Nc2ccccc2C(=O)O)c1 | -69 | ? | - | ? | - | 21µM
Cc1ccc(NC(=O)CN2C(=O)N/C(=C/c3cc(C)n(-c4ccc(C(=O)O)cc4)c3C)C2=O)cc1 | -53.3 | - | ? | ? | ? | -
C=C1CCN(C(CC(C)C)C(=O)NCCCc2ccccc2)S(=O)(=O)c2ccccc21 (stereo not drawn) | . | - | . | . | . | .
Cc1cc(OC(C)C(=O)NCc2cccnc2)c2c(C)cc(=O)oc2c1 (stereo not drawn) | - | - | - | - | - | 27µM
CCOC(=O)CNC(=O)C1c2cc(OC)c(OC)cc2C(=O)N(C)C1c1ccccc1F (stereo not drawn) | . | - | - | - | - | -
COc1ccc(C)cc1NC(=O)C(CCSC)NS(=O)(=O)c1ccc2c(c1)oc(=O)n2C (stereo not drawn) | . | - | - | . | . | .
Cc1ccc2oc(C(=O)N(C)Cc3ccon3)c(C)c2c1 | - | - | - | - | - | -
Cc1ccc(/C=C\c2nccc3c2[nH]c2ccccc23)cc1 | - | - | - | ? | ? | -
CCCCN(CCCC)C(=O)CN(C)S(=O)(=O)c1ccc2c(c1)c(=O)n(C)c(=O)n2C | . | - | - | . | . | .
Cc1ccc(-c2n[nH]c3c2C(c2cccs2)N(c2ccc(Cl)cc2)C3=O)cc1 (stereo not drawn) | . | - | - | . | . | .
CC1=NN(c2ccc(Cl)cc2)C(=O)C1C(c1ccccc1O)c1c(C)[nH]n(-c2ccc(Cl)cc2)c1=O (stereo not drawn) | - | - | - | - | - | 23.8µM
S=C(c1ccc(N2CCCC2)cc1)N1CCCCC1 | - | - | - | - | ? | 8.4µM
Cc1cn(C2OC(COC(=O)c3ccccc3)C(OC(=O)c3ccccc3)C2OC(=O)c2ccccc2)c(=O)[nH]c1=O (stereo not drawn) | . | - | - | - | - | -
Cc1ccc(-n2c3nc(=O)[nH]c(=O)c-3cc3cc([N+](=O)[O-])ccc32)cc1 | - | ? | - | - | - | 17µM
O=C(CC(Sc1ccc(Br)cc1)C(=O)O)c1ccc(F)cc1 (stereo not drawn) | - | 13µM | - | - | - | ?
Nc1nonc1-c1nc2ccccc2n1Cc1c(Cl)cccc1Cl | . | - | - | . | . | .
CCOC(=O)CCc1ccc(NC(=O)/C=C/c2ccc([N+](=O)[O-])o2)cc1 | - | - | . | - | 10.3µM | -
CCOC(=O)c1sc2nc3n(c(=O)c2c1C)CCC(C)CC3 (stereo not drawn) | . | - | - | - | - | 29.9µM
COc1ccc(NS(=O)(=O)c2cc(NC(=O)c3ccccn3)ccc2OC)cc1Br | - | - | - | - | - | -
COc1ccc(C=C2C(=O)OC(C)(C)OC2=O)cc1OC | - | - | ? | - | - | 13µM
CC(C)CCC[C@@H](C)[C@H]1CC[C@H]2[C@@H]3CC=C4CC(O)CC[C@]4(C)[C@H]3CC[C@]12C (stereo partly drawn) | . | ? | - | . | . | .
Cc1cc(C)c2c(c1)c(C)cc1nnc(SCC(=O)c3ccccc3)n12 | . | - | - | . | . | .
CCN(CC)c1ccc(NC(=O)c2ccccn2)cc1S(=O)(=O)Nc1ccccc1OC | ? | 79.4µM | - | - | - | 6.7µM
Cc1ccc(C)c(N2CCN(C(=O)C(C)n3c(C)c4cnn(-c5ccccc5)c(=O)c4c3C)CC2)c1 (stereo not drawn) | . | - | - | . | . | .
Cc1ccc(S(=O)(=O)Nc2nnc(C(C)(C)C)s2)cc1 | - | - | - | - | - | 23.8µM
